The test system of one test is Staphylococcus aureus. In words: Antibacterial activity against Staphylococcus aureus MRSA ATCC 43300 (CO-ADD:GP_020); MIC in CAMBH media using NBS plates, by Resazurin F(560/590). The class given is functional. Conditions: Concentration 20 uM, ASSAY_TEST Inhibition of Bacterial Growth, detection method Resazurin, Fluorescence (ex560/em590), MEDIA CAMHB, plate type 384well, CORNING #3640, time 18 hr. A general note: The colour change of resazurin is a common sign of viable cells or microbes.

In a further test the test system is Acinetobacter baumannii. In words: Antibacterial activity against Acinetobacter baumannii ATCC 19606 (CO-ADD:GN_034); MIC in CAMBH media using NBS plates, by Resazurin F(560/590). Type of test: functional. The following applies: Concentration 20 uM, ASSAY_TEST Inhibition of Bacterial Growth, detection method Resazurin, Fluorescence (ex560/em590), MEDIA CAMHB, plate type 384well, CORNING #3640, time 18 hr.

The next test concerns Escherichia coli. The test can be described thus: Antibacterial activity against Escherichia coli ATCC 25922 (CO-ADD:GN_001); MIC in CAMBH media using NBS plates, by Resazurin F(560/590). The class given is functional. Conditions: Concentration 20 uM, ASSAY_TEST Inhibition of Bacterial Growth, detection method Resazurin, Fluorescence (ex560/em590), MEDIA CAMHB, plate type 384well, CORNING #3640, time 18 hr.

For a further test, the system named is Klebsiella pneumoniae. The following applies: Concentration 20 uM; ASSAY_TEST Inhibition of Bacterial Growth; detection method Absorption (OD600); MEDIA CAMHB; plate type 384well; NBS; CORNING #3640; time 18 hr.
For the next test, the system named is Candida albicans. Conditions: 20 µM.
For the next test, the system named is Cryptococcus neoformans. Conditions: Concentration 20 uM; ASSAY_TEST Inhibition of Fungal Growth; detection method Resazurin; Absorption (OD600-OD570); plate type 384well; NBS; CORNING #3640.

For part of these data: Potency and affinity values are given separately.

Usually Inhibition stands for the change of the read-out against control, counted positive when it falls. For `CN1CCC(n2[nH]c(-c3ccccc3)c(Cc3ccccc3)c2=O)CC1` [BENZPIPERYLON], the Inhibition in the test with Staphylococcus aureus was 11.83%; in the test with Acinetobacter baumannii, -21.66%; with Escherichia coli it was 9.93%; in the test on Klebsiella pneumoniae it was 7.59%; with Candida albicans it was -2.02%; in the test on Cryptococcus neoformans it was -11.9%.

Regarding `CCCn1cnc2c(S)nc(N)nc21`, the Inhibition is 0.53% in the test on Staphylococcus aureus; -16.82% with Acinetobacter baumannii; 10% in the test with Escherichia coli; 2.88% in the test on Klebsiella pneumoniae; -1.47% in the test on Candida albicans; -9.79% in the test on Cryptococcus neoformans.

Consider `O=[N+]([O-])c1ccc(Sc2ncccn2)c([N+](=O)[O-])c1`, for which the Inhibition was -0.05% in the test with Staphylococcus aureus; -11.01% in the test on Acinetobacter baumannii; 5.58% in the test on Escherichia coli; 8.38% with Klebsiella pneumoniae; 12.9% in the test with Candida albicans; -3.06% in the test with Cryptococcus neoformans.

Regarding `COc1cc(OC)c2c(=O)cc(-c3cccnc3)oc2c1`, the Inhibition in the test on Staphylococcus aureus was 13.2%; in the test on Acinetobacter baumannii it was 11.57%; in the test on Escherichia coli it was -0.96%; in the test with Klebsiella pneumoniae it was 9.22%; with Candida albicans, 2.37%; in the test with Cryptococcus neoformans it was -8.93%.

Consider `COc1ccc([N+](=O)[O-])cc1NS(=O)(=O)c1ccc(C)cc1`, for which the Inhibition in the test on Staphylococcus aureus is 7.11%; in the test with Acinetobacter baumannii, 4.99%; in the test on Escherichia coli, 7.35%; with Klebsiella pneumoniae, 9.82%; with Candida albicans, 5.66%; with Cryptococcus neoformans, -6.48%.

On to `Nc1nc(O)c2nn(-c3ccccc3)nc2n1`, for which the Inhibition in the test with Staphylococcus aureus was 7.59%; in the test on Acinetobacter baumannii, -13.43%; in the test on Escherichia coli, 5.48%; with Klebsiella pneumoniae, 0.39%; with Candida albicans, -3.03%; in the test on Cryptococcus neoformans it was 29.86%.

Regarding `Cn1ncc2c(NCc3ccccc3)ncnc21`, the Inhibition in the test with Staphylococcus aureus is 5.23%; with Acinetobacter baumannii, -15.8%; with Escherichia coli, 13.47%; in the test on Klebsiella pneumoniae, 1.24%; in the test with Candida albicans, -0.05%; with Cryptococcus neoformans, -9.92%.

Consider `CCOC(=O)c1c[nH]nc1O`, for which the Inhibition was 2.24% in the test with Staphylococcus aureus; -6.35% with Acinetobacter baumannii; -2.97% in the test with Escherichia coli; 21.4% in the test on Klebsiella pneumoniae; -1.88% in the test on Candida albicans; 1.44% with Cryptococcus neoformans.

Regarding `O=C(Nc1ccc(Cl)c([N+](=O)[O-])c1)Nc1nc2ccccc2s1`, the Inhibition with Staphylococcus aureus is 44.46%; with Acinetobacter baumannii, 0.46%; with Escherichia coli it was 3.52%; in the test on Klebsiella pneumoniae, 21.95%; with Candida albicans, 9.03%; with Cryptococcus neoformans, 11.69%.

On to `ClCC(CNCc1ccccc1)c1ccccc1` (stereo unspecified), for which the Inhibition is 7.68% in the test with Staphylococcus aureus; 11.29% with Acinetobacter baumannii; 0.62% in the test with Escherichia coli; 19.58% with Klebsiella pneumoniae; 5.41% in the test on Candida albicans; -7.48% in the test on Cryptococcus neoformans.

As for `O=C1c2ccccc2C(=O)N1c1nc[nH]n1`, the Inhibition in the test with Staphylococcus aureus was 4.45%; in the test with Acinetobacter baumannii, -18.59%; in the test with Escherichia coli, 12.38%; in the test on Klebsiella pneumoniae, 0.02%; in the test with Candida albicans, -0.21%; in the test on Cryptococcus neoformans it was -4.67%.

Turning to `CCCN=C(S)Nc1ccccc1`, the Inhibition with Staphylococcus aureus was -20.14%; in the test with Acinetobacter baumannii it was -0.42%; in the test with Escherichia coli, -3.75%; in the test on Klebsiella pneumoniae, 7.36%; with Candida albicans, 4.15%; with Cryptococcus neoformans it was 1.71%.

In the case of `CSc1nnc(-c2cccs2)[nH]1`, the Inhibition in the test with Staphylococcus aureus is 9.02%; in the test on Acinetobacter baumannii, -12.85%; with Escherichia coli, 11.01%; in the test on Klebsiella pneumoniae, 0.04%; with Candida albicans, 1.33%; with Cryptococcus neoformans it was -11.54%.

For `CN1CCN(C(=O)/C=C/c2ccc([N+](=O)[O-])o2)CC1`, the Inhibition is 14.1% with Staphylococcus aureus; 5.92% in the test with Acinetobacter baumannii; -7.59% in the test with Escherichia coli; 6.31% in the test with Klebsiella pneumoniae; 3.54% in the test on Candida albicans; 10.04% with Cryptococcus neoformans.

On to `COc1cc2c(c(OC)c1O)C(=O)CO2`, for which the Inhibition was -11.73% in the test with Staphylococcus aureus; -8.29% with Acinetobacter baumannii; -0.75% in the test on Escherichia coli; 1.47% with Klebsiella pneumoniae; 3.59% in the test on Candida albicans; -3.51% in the test with Cryptococcus neoformans.

Take `C=C(C)C/N=C/C1(C)CCC(C)=CO1` (stereo unspecified): the Inhibition is -0.35% in the test with Staphylococcus aureus; 0.87% with Acinetobacter baumannii; -9.37% in the test on Escherichia coli; 5.17% with Klebsiella pneumoniae; 1.63% in the test on Candida albicans; 19.3% in the test with Cryptococcus neoformans.

Regarding `Nc1[nH]nc2nc(-c3ccccc3)nc(O)c12`, the Inhibition in the test with Staphylococcus aureus was -2.47%; with Acinetobacter baumannii, -10.04%; with Escherichia coli it was 2.06%; with Klebsiella pneumoniae, 6.75%; in the test with Candida albicans, -0.22%; in the test with Cryptococcus neoformans, -3.34%.

In the case of `OC1(Cc2ccccc2)CCNCC1`, the Inhibition in the test with Staphylococcus aureus was 8.09%; with Acinetobacter baumannii it was -10.57%; in the test on Escherichia coli it was 6.88%; in the test with Klebsiella pneumoniae it was 12.17%; with Candida albicans, 7.54%; with Cryptococcus neoformans, -0.07%.

On to `O=c1oc2c(cc1O)oc(=O)c1cc(O)c(O)c(O)c12`, for which the Inhibition in the test with Staphylococcus aureus was 7.4%; with Acinetobacter baumannii it was 17.2%; with Escherichia coli, 5.53%; with Klebsiella pneumoniae, 31.38%; in the test with Candida albicans, 14.8%; in the test on Cryptococcus neoformans, -7.17%.

Turning to `O=C(O)/C=C\C(=O)Nc1nccs1`, the Inhibition was 6.29% with Staphylococcus aureus; -13.11% in the test with Acinetobacter baumannii; 4.99% with Escherichia coli; 25.17% with Klebsiella pneumoniae; 0.91% in the test on Candida albicans; -1.21% with Cryptococcus neoformans.

Turning to `Cn1c2c(sc1=O)CCC2`, the Inhibition with Staphylococcus aureus was 14.81%; with Acinetobacter baumannii, -10.92%; in the test on Escherichia coli, 5.93%; with Klebsiella pneumoniae it was 16.07%; in the test on Candida albicans, 2.06%; in the test on Cryptococcus neoformans, -0.94%.

On to `NC(=O)Cc1ccc2c(c1)[nH]c1ccccc12`, for which the Inhibition in the test with Staphylococcus aureus is 5.19%; in the test with Acinetobacter baumannii, -14.3%; in the test on Escherichia coli, 7.64%; with Klebsiella pneumoniae, 6.47%; with Candida albicans, 5.86%; in the test on Cryptococcus neoformans it was -8.43%.

As for `COC(=O)c1cncc(C)c1`, the Inhibition was 18.5% with Staphylococcus aureus; -13.2% in the test on Acinetobacter baumannii; 14.23% with Escherichia coli; 15.45% in the test on Klebsiella pneumoniae; 0.39% in the test with Candida albicans; -1.27% in the test with Cryptococcus neoformans.

For `O=C(O)c1cnn2c(S)ncnc12`, the Inhibition in the test on Staphylococcus aureus is 16.65%; with Acinetobacter baumannii, -14.23%; in the test with Escherichia coli, 9.48%; with Klebsiella pneumoniae it was 8.17%; in the test on Candida albicans, -0.99%; in the test with Cryptococcus neoformans it was -3.32%.

For the molecule `CC(C)n1cc(C#N)c(N)n1`, the Inhibition in the test on Staphylococcus aureus is -0.87%; in the test with Acinetobacter baumannii, -8.48%; in the test with Escherichia coli, 18.87%; with Klebsiella pneumoniae it was 15.17%; with Candida albicans, 3.75%; in the test on Cryptococcus neoformans, -6.7%.

As to `Cc1nc(NCc2ccccc2)c2cc[nH]c2n1` [ROLODINE], the Inhibition with Staphylococcus aureus was -1.89%; with Acinetobacter baumannii it was -12.81%; in the test on Escherichia coli, 4.8%; in the test with Klebsiella pneumoniae, 9.06%; in the test with Candida albicans it was 2.35%; with Cryptococcus neoformans, -8.43%.

These data come from ChEMBL document CHEMBL4296182, “CO-ADD screening of NIH NCI Diversity Set V”.
